This is a sample that favours compounds with a hit; in the whole collection about 15% have one here.
Gal4-VP16 FLuc – Gal4-VP16 reporter inhibition counter-screen. Potency, µM (series often up to 53.6 µM), for the others: at the top dose activity, negative = inhibition, usual class: inhibitors. 310,000 compounds, 3.5% hits. Drosophila S2 Gal4-VP16 UAS-luciferase, luminescence, 20 h;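 note: Gal4-VP16 expression switched on by copper sulfate through the metallothionein promoter; nearly all actives have a fitted effect of over 50% in size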
RORgamma inh – inhibitors of mouse ROR gamma transcriptional activity | 310,000 compounds, 5.4% hits | AID 2551 | Drosophila S2 Gal4-RORgamma UAS-luciferase reporter, 20 h | Potency, µM (series often up to 53.6 µM), for the others: at the top dose activity change, negative = inhibition, hits mostly inhibitors; note: nearly all actives have a fitted effect of over 60% in size
Target sequence (P51450 whole entry, looked up, the tested form may be a part): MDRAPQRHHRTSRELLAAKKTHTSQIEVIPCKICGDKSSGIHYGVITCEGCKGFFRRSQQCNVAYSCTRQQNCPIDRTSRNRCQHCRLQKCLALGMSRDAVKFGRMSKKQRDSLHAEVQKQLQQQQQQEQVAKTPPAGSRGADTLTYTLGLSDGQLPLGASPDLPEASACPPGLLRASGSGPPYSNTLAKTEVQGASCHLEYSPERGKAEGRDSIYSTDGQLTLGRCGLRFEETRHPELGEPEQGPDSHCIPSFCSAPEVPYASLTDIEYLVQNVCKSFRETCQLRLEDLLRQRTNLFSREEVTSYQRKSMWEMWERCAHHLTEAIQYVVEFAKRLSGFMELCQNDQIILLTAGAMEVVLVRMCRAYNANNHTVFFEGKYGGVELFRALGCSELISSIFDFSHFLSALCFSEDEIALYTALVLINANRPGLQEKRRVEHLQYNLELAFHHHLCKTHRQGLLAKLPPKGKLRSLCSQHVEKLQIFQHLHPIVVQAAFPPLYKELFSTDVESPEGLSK
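Stably transfected Drosophila Schneider cells are the test system, with ROR gamma fused to Gal4 and luciferase under UAS control; luminescence is read after 20 hr of 700 uM copper sulfate induction at ambient temperature.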
DT40 TDP1 CPT – DT40-hTDP1 cell growth loss with CPT; Potency, µM (titrated, usually from 46.2 µM), without a hit: at the highest dose activity change, negative = growth inhibition, hits mostly inhibitors; chicken DT40 Tdp1-/-;hTDP1 cells + 20 nM CPT, ATP luminescence, 48 h; 420,000 compounds, 12% hits; note: nearly all actives have a fitted effect of over 55% in size
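Chicken DT40 Tdp1-/- cells stably complemented with human TDP1 were seeded at 400 cells/well in medium containing 20 nM camptothecin, exposed to pin-transferred compounds, and grown at 37 °C for at least 48 hr. Viability was read as ATP luminescence.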
DT40 TDP1 no CPT – qHTS for Inhibitors of human tyrosyl-DNA phosphodiesterase 1 (TDP1): qHTS in cells in absence of CPT. DT40 Tdp1-/- hTDP1 cells, no CPT, ATP luminescence, 48 h. 420,000 compounds, 15% hits. Potency, µM (series often up to 46.2 µM), for the others: at the highest dose activity change, negative = growth inhibition, most hits filed as inhibitors; note: nearly all actives have a fitted effect of over 55% in size
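Cells were dispensed at 400 per well, compounds added by pin tool, plates incubated ≥48 hr at 37 °C, then CellTiter-Glo added for 30 min at room temperature before luminescence reading. Line: DT40 Tdp1-/- complemented with hTDP1; camptothecin omitted.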
ALOX12 inh – ALOX12 (human) lipoxygenase inhibition; P18054; purified 12hLO, xylenol orange hydroperoxide absorbance; Potency, µM (series often up to 108 µM), for the others: top-dose activity change, negative = inhibition, hits mostly inhibitors; 580,000 compounds, 1.1% hits; AID 1671190
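Purified human 12hLO at 150 nM in 25 mM Hepes, 0.01% Triton X-100, pH 7.0, preincubated 15 min at room temperature with compound. Reaction started with 40 uM arachidonic acid, 30 min at room temperature. Hydroperoxide measured by Fe-xylenol orange, 573/405 nm absorbance ratio.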
ELG1 DNA repair – ELG1-dependent DNA repair inhibition. HEK293T ELG1-luciferase reporter, luminescence, 16 h; DNA damage induced by 5-fluorouridine. Potency, µM (highest dose often 46.1 µM), inactives show at the top dose activity change, negative = inhibition, hits mostly inhibitors. 330,000 compounds, 2.3% hits; note: nearly all actives have a fitted effect of over 55% in size
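5-Fluorouridine DNA damage + compound/DMSO, 2,000 cells/well, 16 h, 37 °C/5% CO2. ONE-Glo, 30 min RT, luminescence. Readout = decrease in reporter signal.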
Numbers without * were called inactive; ? = inconclusive; / = no result shown; [ ] = remark or other dose. Calls come from the whole dose curve; as a rule, active = well fitted curve in the direction sought with a large enough effect; inconclusive = small, poorly fitted or top-dose-only effect, or another doubt; inactive = no such curve, though single readings can be large; an effect the other way counts as inactive or inconclusive. % is set by controls: 0 for no effect and ±100 for the full control effect; potency is the fitted concentration of half-maximal effect.

SMILES	Gal4-VP16 FLuc	RORgamma inh	DT40 TDP1 CPT	DT40 TDP1 no CPT	ALOX12 inh	ELG1 DNA repair
O=C(COC(=O)c1cc(-c2ccco2)nc2ccccc12)NCc1ccccc1	-6.6%	19.7%	-26.1%	-23.6%	10µM*	-8.0%
CNC(=O)c1cn2c(n1)CN(S(=O)(=O)c1cccc(OC)c1)CC2	/	/	/	/	15.3%[6.33 µM]	/
NC(=S)N/N=C/c1cccnc1	3.2%	10.5%	13.3%	-2.9%	/	/
Cc1c(C=O)c2ccccc2n1CC(=O)NC(C)c1ccccc1 (centres undefined)	-3.5%	44.5%	?	23.1µM*	-4.5%	?
COc1ccc(C)cc1NC(=O)C1CN(S(=O)(=O)c2cccnc2)CC12CCCCC2 (centres undefined)	/	/	/	/	42.2%	/
CCOc1ccc(N(C)S(=O)(=O)c2cc(-c3cc(C)no3)ccc2CC)cc1	-0.3%	?	?	18.4µM*	-5.6%	?
CC(=O)Nc1ccc(NC(=O)c2ccc(COc3ccc(Cl)cc3Cl)o2)cc1	/	/	16.4µM*	16.4µM*	-10.5%	/
O=Cc1cn(-c2ccccc2)nc1-c1ccc(F)cc1	-2.2%	32.3%	?	20.6µM*	16.8%	?
COc1ccccc1NC(=O)Nc1nc(CC(=O)Nc2ccc(N(C)C)cc2)cs1	/	/	?	?	?	-5.2%
O=C(Cn1c(=O)oc2cc(Cl)ccc21)Nc1cccc(C(F)(F)F)c1	/	/	18.4µM*	18.4µM*	-24.2%	/
COc1ccc(CCCc2nnc(SCC(=O)Nc3ccc(C)cc3C)o2)cc1	/	/	-29.0%	?	-25.4%	/
COc1ccccc1C(=O)Nc1ccc2nc3n(c(=O)c2c1)CCCC3	-6.1%	-14.6%	?	-25.4%	99.0%	0.4%
CCc1nc2sc3c(NC4CCCCC4)ncnc3c2c2c1COC(C)(C)C2	/	/	/	/	-2.0%	/
CCc1c(C)nc2ncnn2c1NCCc1ccc(Cl)cc1	11.2µM*	?	16.4µM*	9.2µM*	-6.5%	?
O=C(Nc1c(Cl)cccc1Cl)C1=C(c2ccccc2)S(=O)(=O)CCO1	/	/	/	/	-3.8%	/
COc1ccc(NC(=O)c2cnc(C)cn2)c2ncccc12	0.562µM*	0.316µM*	/	/	/	7.1%
Fc1cccc(Cl)c1C1NC(=S)NC2=C1CCc1ccccc12 (centres undefined)	/	/	/	/	39.8µM*	/
COC(=O)c1ccc(C2c3c(-c4cccc(OC)c4)n[nH]c(=O)c3Nc3nnnn32)cc1 (centres undefined)	/	/	/	/	-25.5%	/
COc1ccccc1/C=C1\SC(=S)N(CCC(=O)N2CCCCC2CCO)C1=O (centres undefined)	-1.5%	?	16.4µM*	?	-17.2%	-8.4%
CN(C(=O)CSc1nnc(-c2ccccc2F)o1)c1ccccc1	/	/	1.3%	0.6%	-10.4%	?
COc1ccccc1CNc1ccccc1F	1.6%	14.1%	?	-19.3%	31.7%	1.5%
COc1ccc(NC(=S)Nc2ccccn2)cc1	7.08µM*	2.82µM*	?	?	0.0%	?
Cc1ccc2oc(=O)c3cnn(CC(=O)NC4CCN(Cc5ccccc5)CC4)c3c2c1	-3.1%	-27.3%	16.4µM*	20.6µM*	34.9%	?

Screening data (PubChem)
